# Bioassay records from PubChem.
# Rows were chosen to be rich in hits. Some 4.4% of all compounds tested hit in one or more screens of this group.
# D1 antagonist: Antagonist of Human D 1 Dopamine Receptor: qHTS; HEK293 TREx D1 cells, calcium flux, dopamine EC80; hits give low values; activity change, negative = inhibition, % at 10 µM; AID 504652, 2011; actives 3.2% (n = 360,000); in the data active = activity change below about -30%; note: % is set by controls: 0 for no effect and ±100 for the full control effect
# Target sequence (P21728 whole entry, looked up): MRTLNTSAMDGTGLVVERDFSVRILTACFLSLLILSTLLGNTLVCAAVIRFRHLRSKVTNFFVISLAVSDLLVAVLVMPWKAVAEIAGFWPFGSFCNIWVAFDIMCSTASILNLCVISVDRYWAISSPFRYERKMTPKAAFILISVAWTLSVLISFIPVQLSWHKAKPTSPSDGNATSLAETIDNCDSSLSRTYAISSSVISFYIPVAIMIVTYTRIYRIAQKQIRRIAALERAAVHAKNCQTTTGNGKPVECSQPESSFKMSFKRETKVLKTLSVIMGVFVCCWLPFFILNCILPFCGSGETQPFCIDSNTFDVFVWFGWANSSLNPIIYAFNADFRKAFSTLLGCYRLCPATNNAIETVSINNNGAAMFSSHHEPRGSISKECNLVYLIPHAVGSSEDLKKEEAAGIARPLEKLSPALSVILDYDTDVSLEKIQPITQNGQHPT
#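 Allosteric or orthosteric antagonism assessed as attenuation of the calcium response to EC80 dopamine, added 180 s after compound, in induced HEK293 Trex D1 cells loaded with no-wash calcium dye.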
# D1 PAM: Potentiators of Human D1 Dopamine Receptor: qHTS; AID 504651, 2011; actives 0.036% (n = 360,000); D(1A) dopamine receptor (Homo sapiens), P21728; potentiation, % at 10 µM; HEK293 TREx D1 cells, calcium flux, dopamine EC20 potentiation; in the data active = potentiation above about 30%; note: 0% is about no effect
# TRHR ag: qHTS for Small Molecule Agonists and Allosteric Enhancers of Human TRH Receptor: Primary Screen for Agonists; Thyrotropin-releasing hormone receptor (Homo sapiens), P34981; activation, % at 2 µM; TRHR cells, calcium flux fluo-8, FDSS agonist mode; actives 0.18% (n = 360,000); note: 0% is about no effect
#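 Steps: seed TRHR cells overnight; add fluo-8 no-wash Ca dye, RT 30 min–1.5 h; record 10 s baseline; pin-transfer compounds; monitor fluorescence 1 cycle/s for the agonist window. Calcium increases flag candidate agonists.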
# D1 ag: Allosteric Agonists of the Human D1 Dopamine Receptor: qHTS; actives 1% (n = 360,000); activation, % at 2 µM; AID 504660, 2011; HEK293 T-REx D1 cells, calcium flux, agonist mode; note: 0% is about no effect
#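 Tetracycline-induced HEK293 TREx D1 cells, force-coupled to calcium signalling, were dye-loaded with a no-wash calcium kit. Compound was pin-added after a 10 s baseline. Fluorescence was read kinetically at 1 cycle/s for 180 s, with calcium rises flagged as agonism.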
# USP1-UAF1 inh: Inhibitors of USP1/UAF1: Primary Screen; actives 0.23% (n = 390,000); recombinant USP1/UAF1, Ub-Rhodamine cleavage fluorescence; AID 743255, 2014; Potency, µM (highest dose often 57.1 µM), for the others: at the highest dose activity change, negative = inhibition, usual class: inhibitors; active = well fitted inhibition curve with a large enough effect; inconclusive = small, poorly fitted or top-dose-only effect; inactive = no such curve, though single readings can be large or run the other way; note: potency is the fitted concentration of half-maximal effect; % is set by controls: 0 for no effect and ±100 for the full control effect; nearly all actives have a fitted effect of over 60% in size
#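 High-throughput fluorogenic screen: 1nM USP1/UAF1 complex, Ub-Rho substrate 150nM final, 50mM HEPES pH 7.8 with 0.5mM EDTA, 0.1 mg/ml BSA, 1mM TCEP and 0.01% Tween-20.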
# TRHR PAM: qHTS for Small Molecule Agonists and Allosteric Enhancers of Human TRH Receptor: Primary Screen for Enhancers; Thyrotropin-releasing hormone receptor (Homo sapiens), P34981; TRHR cells, fluo-8 calcium fluorescence, EC20 TRH enhancement; enhancement, % at 2 µM; actives 0.66% (n = 360,000); AID 493056, 2011; in the data active = enhancement above about 30%; note: 0% is about no effect
#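 TRHR-expressing cells loaded with fluo-8 calcium dye were read kinetically (ex 480/em 530) during compound addition, then stimulated with an EC20 of TRH (10 nM final). Enhancement of the Gq-mediated intracellular calcium response was scored.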
# * marks the source's active call; other numbers are inactive results; ? = inconclusive; nt = no result shown. Cut-off read from the data, not from the text of the source, unless noted: active = activation above about 30%; inactive = the rest.
SMILES,D1 antagonist,D1 PAM,TRHR ag,D1 ag,USP1-UAF1 inh,TRHR PAM
O=S(=O)(c1ccc2c(c1)OCCO2)N1CCN(S(=O)(=O)c2ccccc2F)CC1,-7,18,1,3,nt,7
COc1ccc(N2CCN(C(=O)CC(C)S(=O)(=O)c3ccc4c(c3)NC(=O)CO4)CC2)cc1 (centres undefined),-32*,-3,1,5,-17%,1
CCCc1nnc(SCCSc2nnc(CCC)n2N)n1N,-32*,-1,-1,12,-4%,2
O=C(c1ccc2c(c1)N(Cc1ccc(F)cc1)C(=O)c1ccccc1S2(=O)=O)N1CCC(Cc2ccccc2)CC1,15,-2,1,6,-23%,-11
CC(NC(=O)CSc1n[nH]c(-c2ccccc2Cl)n1)c1nc2ccccc2[nH]1 (centres undefined),-7,2,0,2,-16%,1
O=C(NCc1ccccc1F)C1CC(=O)N(c2ccc3c(c2)OCCO3)C1 (centres undefined),-2,4,0,1,-10%,-4
O=C(N/N=C\c1c(O)ccc2ccccc12)c1ccc(Cn2cccn2)o1,-30*,-3,10,29,-19%,1
CC(=O)c1cccc(NC(=O)CSc2nc3c(=O)n(C)c(=O)n(C)c3n2C)c1,nt,-2,0,-2,-6%,34*
CCOC(=O)c1c(C)[nH]c(C)c1S(=O)(=O)NCCN1CCN(c2ccccc2F)CC1,-79*,-20,0,2,-4%,-4
CN(CC(=O)Nc1ccc(F)cc1)C(=O)c1cccc(S(=O)(=O)N2CCN(c3ccc(F)cc3)CC2)c1,-39*,-2,0,9,-13%,-2
CC(C)Oc1ccc(CNC(=O)c2cnc3sc(N4CCCC4)nn3c2=O)cc1,7,-4,0,2,2%,-4
O=C(NCc1ccc2c(c1)OCO2)c1nc(S(=O)(=O)Cc2ccccc2F)ncc1Cl,-49*,-11,1,3,-28%,-24
O=C(c1ccccc1)c1ccc2nc(Nc3ccccc3Cl)c3nncn3c2c1,11,5,0,0,-1%,2
COc1ccccc1CNS(=O)(=O)c1ccc2c(c1)NC(=O)CC(=O)N2,-33*,-3,0,2,?,-1
CCN(c1cccc(C)c1)c1ncnc2c1cnn2-c1cccc(Cl)c1,-12,0,0,-3,-34%,-7
CC1Cc2ccccc2N1C(=O)CN1C(=O)NC(C)(c2ccc3c(c2)OCCO3)C1=O (centres undefined),12,5,7,38*,-22%,5
Nc1ccc(N(CCO)CCO)cc1,-2,-5,5,5,8.9µM*,-4
CCN1C(=O)C(Cc2nc3ccccc3c(=O)n2-c2ccc(OC)cc2)c2cc(C)ccc21 (centres undefined),16,-1,3,4,?,-3
Cc1ccc(-n2ncc3c(Nc4cccc(C(F)(F)F)c4)ncnc32)cc1C,-17,-4,2,5,-2%,3
CC(C(=O)NC1CCCC1)N(C(=O)CS(=O)CC(=O)Nc1ccc(F)cc1)c1ccc2c(c1)OCCO2 (centres undefined),-52*,0,0,-1,-8%,-1
CN(C)CCNS(=O)(=O)c1ccc2c3c(cccc13)C(=O)N2,-2,1,1,4,-19%,40*
Cc1cccc(-n2c(=O)[nH]c3c(C(N)=O)nc(CC(C)C)nc32)c1,-36*,-9,-1,2,-14%,7
COCCCOc1cc(NCc2ccccc2)c2ncn(C(C)C)c2c1,nt,nt,nt,nt,-14%,nt
Cc1cc(C)cc(NC(=O)c2cccc(N3CCCS3(=O)=O)c2)c1,-7,0,0,2,3%,-4
COc1ccc2ccccc2c1CNC(C)CCc1ccccc1 (centres undefined),27,-4,0,7,-9%,-2
SMILES,D1 antagonist,D1 PAM,TRHR ag,D1 ag,USP1-UAF1 inh,TRHR PAM
Cc1nn(C(C)C(=O)NCC2CCCO2)c(=O)c2cc3occc3n12 (centres undefined),-33*,-9,1,0,-3%,5
COc1ccccc1NC(=O)C1=C(C)Nc2ncnn2C1c1ccc[nH]1 (centres undefined),5,-4,1,5,-25%,-1
Cc1ccc(C2=NS(=O)(=O)N(C)C(C(=O)NC(C)c3ccccc3)=C2)cc1 (centres undefined),-43*,-6,0,3,-8%,0
O=C1CCCN1CCCNC(=S)Nc1ccc(Nc2ccccc2)cc1,0,-2,0,5,-11%,-3
Nc1c(C(=O)NCc2ccc3c(c2)OCO3)nnn1Cc1ccc(Br)cc1,-4,4,4,31*,-19%,-6
COc1cccc(NC(=O)CSCn2nnc3c(=O)[nH]c(Cc4ccc(F)cc4)nc32)c1,-2,-1,0,-1,?,-1
Cc1cc(C)cc(NC(=O)CC(C)n2nc(C)cc2C)c1 (centres undefined),-14,-6,1,8,5%,0
S=C(Nc1ccc(Cc2ccncc2)cc1)Nc1cccc(Cl)c1,-32*,-5,0,5,-11%,6
O=C1[C@H]2[C@@H](C(=O)N1c1cccc3ccccc13)C1(C(=O)c3ccccc3C1=O)N1CCC[C@@H]21,-1,4,-1,4,-24%,34*
COc1ccc(Cl)cc1NC(=O)c1ccccc1C,-44*,-18,0,1,-21%,-3
CCc1nn(CC(=O)N2CCCCC2)c(=O)c2cc3sc(C)cc3n12,0,-1,0,1,-4%,-1
Cc1ccc(C2C3=C(CC(C)(C)CC3=O)OC3=C2C(=O)CC(C)(C)C3)cc1,5,-6,0,0,1%,6
